# Measured values: PubChem BioAssay
# Calls of active or inactive are those of the source.
# Assays:
# [1] = binders of probe aFSTL3 on microarray, primary screen, stem cell growth factor project, biochemical, small-molecule microarray, fluorescence 635/667 (AID 1064); conditions: higher = more signal;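 also: measures binding of the biotinylated anti-FSTL3 antibody to printed compounds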
# [2] = binders from COS7 lysate, DM2A8 probe, primary screen, torsin A project, cell lysate, small-molecule microarray, fluorescence 635/667 (AID 1065); conditions: higher = more signal, COS7 lysate expressing mutant human TOR1A
# [3] = binders of probe aFGF2 on microarray, primary screen, stem cell growth factor project, biochemical, small-molecule microarray, fluorescence 635/667 (AID 1067); conditions: higher = more signal;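 also: measures binding of biotinylated aFGF2 protein to printed compounds on slides; z-score merges feature fluorescence and signal-to-noise across triplicate slides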
# [4] = binders of probe aFGF10 on microarray, primary screen, stem cell growth factor project, biochemical, small-molecule microarray, fluorescence 635/667 (AID 1071); conditions: higher = more signal;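 also: score merges 667 nm spot intensity and signal to noise from triplicate slides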
# [5] = target: Neurogenic locus notch homolog protein 2 (Homo sapiens) (UniProt Q04721); test: Notch2 binders on small-molecule microarrays, primary screen, biochemical, small-molecule microarray, 635 nm fluorescence, stem cell growth factors (AID 1073); conditions: Notch2 binding, higher = more signal
# [6] = target: Pro-neuregulin-1, membrane-bound isoform (Homo sapiens) (UniProt Q02297); test: NRG1 binders on small-molecule microarrays, primary screen, psychiatric disease protein project, biochemical, small-molecule microarray, fluorescence 635/667 (AID 1075); conditions: NRG1 binding, 635 nm fluorescence, higher = more signal;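 also: score combines 667 nm spot fluorescence with signal to noise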
# [7] = test system: Neuregulin-1 EGF-like domain; test: binders of neuregulin-1 EGF-like domain, primary screen, biochemical, small-molecule microarray, 635 nm fluorescence (AID 1081); conditions: small-molecule microarray binding, higher = more signal;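 also: binding of the protein to compounds printed on small-molecule microarray slides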
# [8] = FRG1 promoter luciferase signal modulators, primary screen, FRG1 inhibition for FSHD, cell-based, C2C12 myotubes, firefly/Renilla luciferase, luminescence (AID 1084); conditions: higher = more signal, called active from +8 up or from −8 down
# [9] = binders of probe aFST on microarray, primary screen, stem cell growth factor project, biochemical, small-molecule microarray, fluorescence 635/667 (AID 1086); conditions: higher = more signal;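 also: score merges 667 nm fluorescence with signal-to-noise of each printed compound spot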
# [10] = binders of probe aHhip on microarray, primary screen, stem cell growth factor project, biochemical, small-molecule microarray, fluorescence 635/667 (AID 1087); conditions: higher = more signal;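 also: score merges spot fluorescence at 667nm with spot signal to noise ratio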
# Chain of Pro-neuregulin-1, membrane-bound isoform (Homo sapiens) (Q02297 whole entry, looked up, the tested form may be a part, canonical isoform): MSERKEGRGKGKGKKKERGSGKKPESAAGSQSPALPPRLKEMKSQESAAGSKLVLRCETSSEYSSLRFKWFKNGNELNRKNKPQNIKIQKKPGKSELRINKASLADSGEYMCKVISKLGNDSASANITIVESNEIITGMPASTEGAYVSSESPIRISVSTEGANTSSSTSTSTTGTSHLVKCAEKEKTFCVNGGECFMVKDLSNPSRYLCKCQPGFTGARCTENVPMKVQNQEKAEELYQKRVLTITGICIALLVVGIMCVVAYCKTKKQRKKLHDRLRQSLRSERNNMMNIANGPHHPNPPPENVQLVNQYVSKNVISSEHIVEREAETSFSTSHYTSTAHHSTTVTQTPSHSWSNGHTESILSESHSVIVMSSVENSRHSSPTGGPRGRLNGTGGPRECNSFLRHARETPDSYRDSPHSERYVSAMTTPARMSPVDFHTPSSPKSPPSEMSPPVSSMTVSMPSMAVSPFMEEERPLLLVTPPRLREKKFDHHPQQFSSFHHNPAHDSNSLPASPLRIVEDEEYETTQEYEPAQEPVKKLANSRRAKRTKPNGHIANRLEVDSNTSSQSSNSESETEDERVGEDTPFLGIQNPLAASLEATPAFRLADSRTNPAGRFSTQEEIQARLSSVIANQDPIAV
# Chain of Neurogenic locus notch homolog protein 2 (Homo sapiens) (Q04721 whole entry, looked up, canonical isoform): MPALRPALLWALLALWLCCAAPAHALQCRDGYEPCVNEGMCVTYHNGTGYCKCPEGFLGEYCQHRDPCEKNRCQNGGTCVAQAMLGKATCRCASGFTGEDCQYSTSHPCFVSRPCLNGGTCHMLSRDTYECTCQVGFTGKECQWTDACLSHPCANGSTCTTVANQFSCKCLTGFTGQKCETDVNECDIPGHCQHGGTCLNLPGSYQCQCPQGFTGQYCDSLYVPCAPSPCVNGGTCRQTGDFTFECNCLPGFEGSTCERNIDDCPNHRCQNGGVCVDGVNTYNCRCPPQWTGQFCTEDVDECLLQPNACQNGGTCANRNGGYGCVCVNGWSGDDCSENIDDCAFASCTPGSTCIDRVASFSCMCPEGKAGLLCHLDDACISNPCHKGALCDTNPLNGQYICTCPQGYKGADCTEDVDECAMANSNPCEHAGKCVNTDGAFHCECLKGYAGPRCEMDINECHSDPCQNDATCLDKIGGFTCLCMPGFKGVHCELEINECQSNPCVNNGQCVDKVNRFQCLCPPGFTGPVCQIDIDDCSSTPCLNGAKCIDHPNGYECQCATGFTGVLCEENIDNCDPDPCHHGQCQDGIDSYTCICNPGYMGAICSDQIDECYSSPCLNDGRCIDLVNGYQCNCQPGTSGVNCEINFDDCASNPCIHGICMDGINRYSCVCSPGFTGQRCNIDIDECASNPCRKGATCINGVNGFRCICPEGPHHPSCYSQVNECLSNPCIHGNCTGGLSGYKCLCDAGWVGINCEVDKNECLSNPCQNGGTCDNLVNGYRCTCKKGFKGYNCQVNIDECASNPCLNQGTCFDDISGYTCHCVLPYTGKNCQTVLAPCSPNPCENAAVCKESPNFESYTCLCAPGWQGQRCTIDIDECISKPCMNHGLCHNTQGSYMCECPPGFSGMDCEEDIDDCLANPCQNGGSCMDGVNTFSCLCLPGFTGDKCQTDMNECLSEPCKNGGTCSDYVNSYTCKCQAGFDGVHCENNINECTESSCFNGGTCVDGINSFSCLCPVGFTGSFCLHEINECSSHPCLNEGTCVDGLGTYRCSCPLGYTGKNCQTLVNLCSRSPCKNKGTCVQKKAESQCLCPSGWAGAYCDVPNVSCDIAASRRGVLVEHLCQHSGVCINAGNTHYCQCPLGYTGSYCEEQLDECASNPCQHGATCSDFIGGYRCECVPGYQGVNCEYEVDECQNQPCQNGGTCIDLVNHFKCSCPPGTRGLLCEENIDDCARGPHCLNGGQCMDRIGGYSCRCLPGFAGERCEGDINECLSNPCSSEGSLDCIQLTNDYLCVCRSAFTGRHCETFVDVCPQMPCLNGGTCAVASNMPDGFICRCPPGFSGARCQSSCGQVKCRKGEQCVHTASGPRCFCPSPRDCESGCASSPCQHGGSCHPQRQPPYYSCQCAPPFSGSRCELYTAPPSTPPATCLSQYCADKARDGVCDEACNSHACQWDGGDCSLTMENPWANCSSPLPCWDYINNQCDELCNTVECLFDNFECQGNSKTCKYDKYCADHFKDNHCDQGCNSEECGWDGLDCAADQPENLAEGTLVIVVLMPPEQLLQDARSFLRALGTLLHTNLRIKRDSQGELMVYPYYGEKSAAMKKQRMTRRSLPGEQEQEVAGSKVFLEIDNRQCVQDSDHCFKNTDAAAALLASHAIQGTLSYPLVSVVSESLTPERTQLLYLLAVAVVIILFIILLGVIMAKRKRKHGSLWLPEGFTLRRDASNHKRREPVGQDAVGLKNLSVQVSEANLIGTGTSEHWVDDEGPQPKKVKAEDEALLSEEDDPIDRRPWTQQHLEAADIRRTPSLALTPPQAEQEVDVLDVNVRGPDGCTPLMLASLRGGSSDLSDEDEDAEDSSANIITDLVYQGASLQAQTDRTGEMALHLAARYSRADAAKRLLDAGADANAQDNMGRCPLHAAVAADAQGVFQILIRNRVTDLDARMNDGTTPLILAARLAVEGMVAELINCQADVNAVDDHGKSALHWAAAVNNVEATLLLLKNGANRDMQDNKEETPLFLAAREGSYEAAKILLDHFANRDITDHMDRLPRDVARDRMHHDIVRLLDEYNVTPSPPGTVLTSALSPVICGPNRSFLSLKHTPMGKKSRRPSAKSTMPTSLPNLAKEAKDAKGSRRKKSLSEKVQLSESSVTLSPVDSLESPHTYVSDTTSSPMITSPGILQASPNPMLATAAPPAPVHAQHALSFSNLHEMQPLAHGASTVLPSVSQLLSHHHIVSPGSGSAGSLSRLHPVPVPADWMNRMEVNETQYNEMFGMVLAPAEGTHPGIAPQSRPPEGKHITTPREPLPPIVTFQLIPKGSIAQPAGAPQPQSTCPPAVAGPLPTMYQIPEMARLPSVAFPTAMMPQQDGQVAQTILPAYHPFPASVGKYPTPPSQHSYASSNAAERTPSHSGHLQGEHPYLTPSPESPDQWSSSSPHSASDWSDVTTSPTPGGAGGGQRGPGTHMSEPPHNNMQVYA
Compound,composite z-score [1],composite z-score [2],composite z-score [3],composite z-score [4],composite z-score [5],composite z-score [6],composite z-score [7],z-score [8],composite z-score [9],composite z-score [10]
C[C@]1(C(=O)NCc2ccccc2)c2ccccc2C(=O)N(Cc2cc(F)cc(C(F)(F)F)c2)[C@H]1c1ccc(CO)cc1,0.46,-0.512,-0.0894,-0.0459,-0.706,-0.353,1.26,-3.12 (inactive),-0.344,-0.0994
CC(C)NC(=O)[C@@H]1c2ccccc2C(=O)N(Cc2ccccc2Cl)[C@H]1c1ccc(CO)cc1,0.717,0.337,-0.145,-0.277,-0.387,1.49,1.39,-1.84 (inactive),-0.216,-0.137
COC(=O)C[C@@H]1C[C@H](C)[C@]2(O1)C(=O)N(Cc1ccccc1)c1ccc(NC(C)=O)cc12,-0.589,0.108,-0.144,0.315,0.381,-0.12,0.443,0.74 (inactive),-0.0507,0.0012
C=CCNC(=O)[C@@H]1[C@H]2C(=O)O[C@H](c3ccccc3)[C@H](c3ccccc3)N2[C@H](c2ccc(O)cc2)[C@@]12C(=O)N(C(=O)OCCOC)c1ccccc12,-0.0042,1.11,-0.0434,0.558,0.369,1.51,1.23,0.993 (inactive),0.376,-0.0994
C=CC[C@@]1(C(=O)NCC(O)CO)N=C(c2ccc(OCCCO)cc2)O[C@@H]1c1ccccc1N=[N+]=[N-] (stereo not given in full),0.638,1.22,0.0485,0.12,0.579,1.71,1.3,3.08 (inactive),1.39,0.158
O=C/C=C/c1ccc(Cl)cc1,-0.0244,-0.385,0.0086,0.439,-0.885,-0.476,0.651,-0.678 (inactive),-0.493,-0.282
COc1ccc([Si](C)(C)[C@@H]2[C@@H](CCn3cc([C@H](O)c4ccccc4)nn3)O[C@]3(C(=O)N(Cc4cccc(N5CCOC5=O)c4)c4ccccc43)[C@H]2C)cc1,0.752,-0.268,-0.152,-0.368,-1.11,0.0895,-0.0072,1.34 (inactive),-0.64,-0.236
CC(C)N1C(=O)[C@@]2(c3ccc([N+](=O)[O-])cc3)CC(=O)N(CC34CC5CC(CC(C5)C3)C4)[C@@H]2c2ccc(CO)cc21,-0.448,-1.26,-0.188,-0.373,-1.16,-0.34,-0.867,0.63 (inactive),-0.39,-0.164
COC(=O)[C@@]1(Cc2ccc(OC)cc2)[C@H]2c3cc(C(=O)N4CCCC4)n(Cc4ccccn4)c3C[C@H]2CN1C(=O)c1ccccc1,0.381,0.765,0.396,1.11,1.66,2.1,1.4,2.78 (inactive),1.01,0.501
COCCCNC(=O)[C@@]1(CCC(=O)OC(C)(C)C)N=C(c2ccc(OCCCO)cc2)O[C@H]1c1ccccc1CN=[N+]=[N-],-0.073,-0.158,-0.0724,0.527,1.67,1.59,1.27,2.42 (inactive),1.53,0.238
O=C1OCCC=C[C@H]2OC34C=CCN(Cc5ccccc5)C(=O)[C@H]3N(CCCCCO)C(=O)[C@@H]4C12 (stereo not given in full),-0.557,1.4,-0.175,-0.436,-0.765,1.92,1.63,-0.781 (inactive),0.0164,-0.35
C=CCNC(=O)[C@@H]1[C@H]2C(=O)O[C@H](c3ccccc3)[C@H](c3ccccc3)N2[C@H](c2ccccc2OCCO)[C@@]12C(=O)Nc1ccc(C#CC3=CCCCC3)cc12,-0.098,0.571,0.0368,0.865,1.25,0.948,1.12,0.0472 (inactive),0.639,0.134
Cc1c(NC(=O)CC#N)c(=O)n(-c2ccccc2)n1C,-0.436,0.114,-0.0996,0.374,0.348,0.379,0.483,1.66 (inactive),0.404,-0.498
CC(C)c1ccc(NN2C(C(O)c3ccc(N(C)C)cc3)C=CC3C(=O)N(c4ccccc4)C(=O)C32)cc1 (stereo not given),-0.145,1.43,0.0485,0.405,1.5,1.88,1.12,2.3 (inactive),1.46,-0.166
CC(C)Cc1ccc(CN2CC[C@@H](NS(=O)(=O)c3ccccc3)C2)cc1,-0.402,1.96,-0.192,-0.188,-1.43,-0.163,-0.0314,-0.803 (inactive),-0.459,-0.132
COc1ccc(CCNC(=O)[C@@]2(c3ccc([N+](=O)[O-])cc3)CC(=O)N(CC34CC5CC(CC(C5)C3)C4)[C@@H]2c2ccc(CO)cc2)cc1,0.281,0.441,-0.0039,0.268,1.14,1.22,1.15,-0.0918 (inactive),0.298,0.0848

Compound,composite z-score [1],composite z-score [2],composite z-score [3],composite z-score [4],composite z-score [5],composite z-score [6],composite z-score [7],z-score [8],composite z-score [9],composite z-score [10]
CCOc1cc(C(O)C2C=CC3C(=O)N(c4ccccc4)C(=O)C3N2Nc2ccc([N+](=O)[O-])cc2)ccc1O (stereo not given),-0.549,0.23,0.0139,0.516,0.796,0.946,0.943,-0.374 (inactive),0.311,-0.271
CC(C)CNC(=O)[C@@]1(c2ccc([N+](=O)[O-])cc2)CC(=O)N(CC23CC4CC(CC(C4)C2)C3)[C@@H]1c1ccc(CO)cc1,0.158,1.83,0.0201,0.39,0.994,0.65,1.19,-2.51 (inactive),-0.0554,0.075
CCCCCN1CC=CC23O[C@@H]4/C=C\CCCOC(=O)C4[C@H]2C(=O)N(CCCCCCO)[C@@H]3C1=O (stereo not given in full),-0.19,0.109,-0.103,-0.525,-0.774,0.729,1.28,-1.19 (inactive),-0.645,-0.37
COC(=O)[C@@]1(Cc2ccccc2)[C@H]2c3cc(C(=O)N(C)C)n(Cc4cc(C)n(C)n4)c3C[C@H]2CN1C(=O)c1ccccc1,0.512,0.403,-0.221,-0.0117,1.69,1.51,1.27,0.0005 (inactive),1.51,0.628
COCCOC(=O)N1C(=O)[C@@]2(c3cc(C#CCC(C(=O)OC)C(=O)OC)ccc31)[C@H](c1ccc(O)cc1)N1[C@H](c3ccccc3)[C@H](c3ccccc3)OC(=O)[C@H]1[C@@H]2C(N)=O,-0.239,0.365,0.0661,1.11,1.1,0.328,1.32,-0.4 (inactive),0.404,-0.124
CC(C)c1ccc(NN2C(C(O)c3c(F)cccc3Cl)C=CC3C(=O)N(c4ccccc4)C(=O)C32)cc1 (stereo not given),1.07,0.177,0.0923,0.653,1.52,1.31,0.973,2.73 (inactive),1.68,-0.139
COCCOC(=O)N1C(=O)[C@@]2(c3cc(C#CCCO)ccc31)[C@H](c1ccc(O)cc1)N1[C@H](c3ccccc3)[C@H](c3ccccc3)OC(=O)[C@H]1[C@@H]2C(N)=O,1.04,0.751,-0.0173,0.203,-0.982,1.08,1.42,-0.966 (inactive),0.102,0.113
[N-]=[N+]=Nc1ccccc1[C@@H]1OC(c2ccc(OCCCO)cc2)=N[C@]1(CCS(=O)(=O)c1ccccc1)C(=O)N1CCOCC1,0.712,0.274,0.269,1.09,1.62,1.95,1.24,-0.246 (inactive),1.89,-0.123
COCCCNC(=O)[C@@]1(C)c2ccccc2C(=O)N(Cc2cc(C(F)(F)F)cc(C(F)(F)F)c2)[C@H]1c1ccc(CO)cc1,0.472,-1.39,-0.103,-0.635,-0.664,1.59,0.738,-1.29 (inactive),-0.0412,-0.134
O=C1C=CC(=O)[C@@H]2CC(COc3ccccc3)=C3[C@@H](CCc4ccccc4)OB(O)C[C@@H]3[C@H]12,0.232,2.47,-0.132,0.272,0.222,-0.18,0.184,-1.29 (inactive),-0.467,0.176
N#Cc1ccc(NN2C(C(O)C3CCCCC3)C=CC3C(=O)N(c4ccccc4)C(=O)C32)cc1 (stereo not given),0.0086,-0.433,0.0429,0.461,1.58,1.31,1.33,-0.585 (inactive),1.38,0.754
Cc1ccc(S[C@]2(C(=O)NC3CC3)CC(=O)N(Cc3ccccc3)[C@@H]2c2ccc(CO)cc2)cc1,0.462,-1.21,-0.118,-0.0824,-0.764,-0.419,0.0059,-1.17 (inactive),0.135,-0.247
COC(=O)[C@@]1(Cc2ccc(F)cc2)[C@H]2c3cc(C(=O)N(C)C)n(CCc4ccccn4)c3C[C@H]2CN1C(=O)c1ccccc1,0.681,0.466,0.723,0.759,1.52,0.183,1.09,1.98 (inactive),2.35,0.178
C=CCNC(=O)[C@@H]1[C@H]2C(=O)O[C@H](c3ccccc3)[C@H](c3ccccc3)N2[C@H](c2ccc(OCCO)cc2)[C@@]12C(=O)Nc1ccccc12,0.511,0.0949,-0.116,0.405,0.117,1.51,1.23,-1.05 (inactive),0.627,-0.513
COc1ccc([Si](C)(C)[C@@H]2[C@@H](CC(=O)N3CCC[C@H]3CO)O[C@]3(C(=O)N(C)c4c(Br)cc(C)cc43)[C@H]2C)cc1,-0.438,0.264,-0.105,0.113,1.04,0.776,0.9,-1.53 (inactive),0.219,-0.0427
CC(C)C[C@@H]1NC(=O)[C@H]2C[C@@H](C(=O)NCCCCCCNC(=O)CS)[C@@H](c3cccc(OCCO)c3)N2C1=O,-0.206,0.0281,-0.0493,0.43,1.39,1.24,1.32,-0.154 (inactive),0.752,-0.0645
